CYP2C19 inhib = inhibitors of human CYP2C19. P33261. CYP2C19 Supersomes, luciferin-H EGE luminescence, 30 min. inhibition, % at 5 µM. hit rate 21% among 96,000. AID 778;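 active = CYP2C19 inhibition above a set limit at 5 µM in the primary screen, cut at about 50% in these data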;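 note: plate controls were negative control wells for no effect and 2.5 mM tranylcypromine positive control for full effect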
Measles CPE = protection of cells from measles virus | Measles virus-infected cells, CPE protection, absorbance | hit rate 1.5% among 140,000 | protection (pct of control), % at 4 µM; in the data active = protection mostly above about 24%, no sharp cut-off; inactive = mostly below about 26%
CYP2C9 act = CYP2C9 (human) activation | P11712 | recombinant CYP2C9, luciferin-H conversion, luminescence; stronger effect = higher value; factor 1 = untreated enzyme, 0 = blocked | activation factor at 5 µM | hit rate 1.4% among 96,000;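 active = activation factor of 2 or more for CYP2C9 at a 5 µM dose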;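 note: 0 = sulfaphenazole-blocked wells and 1 = vehicle-only wells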
Target sequence (P11712 whole entry, looked up): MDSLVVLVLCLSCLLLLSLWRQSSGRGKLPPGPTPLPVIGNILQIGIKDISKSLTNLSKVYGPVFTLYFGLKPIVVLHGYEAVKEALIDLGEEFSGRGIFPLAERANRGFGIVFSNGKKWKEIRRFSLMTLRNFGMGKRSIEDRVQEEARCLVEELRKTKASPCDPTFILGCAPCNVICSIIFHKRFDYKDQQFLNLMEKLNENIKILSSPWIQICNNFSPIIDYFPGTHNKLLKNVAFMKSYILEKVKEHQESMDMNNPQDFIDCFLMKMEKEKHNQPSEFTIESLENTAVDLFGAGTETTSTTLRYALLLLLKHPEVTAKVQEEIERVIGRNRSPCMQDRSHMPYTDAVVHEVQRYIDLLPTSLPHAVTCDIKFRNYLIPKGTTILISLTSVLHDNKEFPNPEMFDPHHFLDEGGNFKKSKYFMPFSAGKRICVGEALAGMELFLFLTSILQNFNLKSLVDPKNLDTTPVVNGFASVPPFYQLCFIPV
CYP2C9 inhib = inhibitors of human CYP2C9; P11712; CYP2C9 Supersomes, luciferin-H conversion, luminescence; inhibition, % at 5 µM; hit rate 20% among 96,000;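 active = blocking of liver enzyme CYP2C9 beyond about 50% at 5 µM, limit read from the data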
CYP2C19 activ = cytochrome P450 2C19 (human) activation; 96,000 tested, under 10 active; recombinant CYP2C19, luciferin-H EGE luminescence; stronger effect = higher value; 0 = fully inhibited enzyme, 1 = untreated enzyme; activation factor at 5 µM; P33261;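 active = activation factor of at least 2 at 5 µM in the primary screen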;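 note: 0 = wells with 2.5 mM tranylcypromine and 1 = vehicle-only wells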
An asterisk follows results filed as active; x = no result given. Hits are enriched below; roughly 22% of the tested compounds scored in any of these assays.

SMILES | CYP2C19 inhib | Measles CPE | CYP2C9 act | CYP2C9 inhib | CYP2C19 activ
CC(=O)c1cc2c(cc1NC(=O)C1CC=CCC1C(=O)O)OCO2 (configuration not stated) | -1 | 8 | 0.3 | 74* | 1
Cc1ccc(CSCCNC(=O)CN2C(=O)c3ccccc3S2(=O)=O)cc1 | x | 24 | x | x | x
CCCN(CC1CC1)C(=O)COc1ccccc1C(=O)NCc1ccccc1 | 6 | 5 | 0.9 | 7 | 0.9
COC(=O)c1cnc(SC)nc1C | 24 | 12 | 0.9 | 5 | 0.8
Cc1ccc(N(CC(=O)Nc2ccc(C)cn2)S(=O)(=O)c2c(C)nn(C)c2C)cc1 | 76* | 17 | 0.2 | 84* | 0.2
COc1ccc(-c2nnc(-c3ccc(OCC(C)C)cc3)o2)cc1 | -2 | 7 | 0.8 | 19 | 1
Cc1ccc(CNC(=O)CCCn2c(=O)[nH]c3ccccc3c2=O)cc1 | 5 | 4 | 0.8 | 20 | 0.9
Nc1ccc(N2CCN(c3ccc(Cl)c(Cl)c3)CC2)cc1 | x | 4 | x | x | x
Cc1ccc(NCN2C(=O)C3CC=CCC3C2=O)cc1 (configuration not stated) | x | 23 | x | x | x
CCn1c(N)c(C(=O)NCc2ccc3c(c2)OCO3)sc1=S | 51* | 5 | 0.4 | 63* | 0.5
COC(=O)CSc1nc2sc3c(c2c(=O)n1C1CCCCC1)CCN(C)C3 | 78* | 5 | 0.5 | 52* | 0.2
CC1CCN(S(=O)(=O)c2ccc(NC(=O)Cn3nnc(-c4ccccc4)n3)cc2)CC1 | 43 | 3 | 0.2 | 76* | 0.6
CCN(CCO)Cc1csc2ccc(Br)cc12 | 38 | 10 | 1.3 | -28 | 0.6
COc1cc(C(=O)O/N=C(\N)c2ccncc2)cc(OC)c1OC | 72* | 1 | 0.1 | 89* | 0.3
CC(C)NC(=O)COC(=O)c1ccccc1Oc1ccccc1 | 87* | 7 | 0.3 | 72* | 0.1
O=C(CN1CCN(c2ccccc2)CC1)N1CCN(c2ccccc2)CC1 | 26 | 12 | 0.6 | 38 | 0.7
Cc1cccc2cc(CN(Cc3ccco3)C(=O)Nc3cccc(C#N)c3)c(Cl)nc12 | 62* | 18 | 0.1 | 95* | 0.4
CCCCOC(=O)c1ccc(NC(=O)Nc2ccc(OC)c(OC)c2)cc1 | 16 | 20 | 0.6 | 39 | 0.8
COC(=O)c1ccc(CSc2nnc(NC(=O)C3CCCO3)s2)cc1 (configuration not stated) | 32 | 5 | 0.3 | 70* | 0.7
Cc1c(C(=O)N2CCN(c3ccccc3F)CC2)sc2ncn(CC(=O)N3CCOCC3)c(=O)c12 | 3 | 17 | 0.9 | 11 | 1
CCOc1cc(C2C(C(=O)OCC(C)C)=C(C)N=C3SCCC(=O)N32)ccc1OC(C)=O (configuration not stated) | 52* | 11 | 0.6 | 40 | 0.5
CN(C(=O)COC(=O)c1ccc(Cl)cc1N)C1CCS(=O)(=O)C1 (configuration not stated) | -33 | 9 | 1.1 | -5 | 1.3
O=C(COC(=O)c1ccco1)NCc1ccco1 | 0 | 4 | 1.2 | -18 | 1
O=C(Nc1cc(S(=O)(=O)N2CCCCC2)ccc1O)c1ccccc1NS(=O)(=O)c1ccc(F)c(F)c1 | x | 5 | x | x | x
Cc1nn(Cc2ccccc2)c(=O)n1N(C)c1ncc(C(F)(F)F)cc1Cl | 67* | 11 | 0.9 | 10 | 0.3
SMILES | CYP2C19 inhib | Measles CPE | CYP2C9 act | CYP2C9 inhib | CYP2C19 activ
Cc1ccc(C2=[N+]([O-])C3(CCCCC/C3=N\NC(N)=S)N(O)C2(C)C)o1 (configuration not stated) | 13 | 4 | 0.3 | 74* | 0.9
CS(=O)(=O)N(CC(=O)Nc1ccccc1Sc1ccccc1)C1CCCCC1 | 24 | 5 | 0.6 | 42 | 0.8
Clc1cccc(Cl)c1Cn1c(-c2cccnc2Cl)nc2ccccc21 | 36 | 4 | 0.5 | 46 | 0.6
Cc1ccc(CNC(=O)CCNS(=O)(=O)c2cccs2)cc1 | x | 3 | x | x | x
CCOC(=O)C1=C(N)OC2=C(C(=O)CC(C)(C)C2)C1c1ccoc1 (configuration not stated) | 64* | 24 | 0.3 | 67* | 0.4
CCN=c1scc(C)n1/N=C/c1ccsc1 | 60* | 20 | 0.6 | 38 | 0.4
Cc1ccc(-c2nc3ccccc3o2)cc1NC(=S)NC(=O)c1cc2ccccc2o1 | x | 10 | x | x | x
CC(C#N)(Nc1ccc(Cl)cc1)c1cccnc1 (configuration not stated) | x | 18 | x | x | x
c1ccc2c(Oc3ccc4c(c3)OCO4)nncc2c1 | 62* | 15 | 0.9 | 5 | 0.4
O=C(CCn1c(=O)[nH]c2ccccc2c1=O)N1CCN(c2cccc(C(F)(F)F)c2)CC1 | 67* | 21 | 0.6 | 36 | 0.3
Cc1ccc(CC2CC(=O)N(c3ccncc3)C2=O)cc1 (configuration not stated) | 94* | 28 | 0.4 | 57* | 0.1
Oc1ccc2[nH]cnc2c1CN1CCCCC1 | 9 | 15 | 1.1 | -15 | 0.9
C=CCn1c(SCC(=O)Nc2sc3c(c2C#N)CCC3)nnc1C1COc2ccccc2O1 (configuration not stated) | 7 | 17 | 0.3 | 66* | 0.9
CC1CCCC(C)N1C(=O)CSc1nnc(-c2c[nH]c3ccccc23)o1 (configuration not stated) | 28 | 6 | 1.1 | -8 | 0.7
CCOC(=O)C1CCN(C(=O)CN(Cc2ccccc2)S(C)(=O)=O)CC1 | -2 | 4 | 1 | -3 | 1
CC1CN(C(=O)C(C)Sc2nc3ccccc3s2)CC(C)O1 (configuration not stated) | 94* | 10 | 0.6 | 44 | 0.1
CCNC(=O)Cc1ccc(NS(=O)(=O)c2ccc(F)cc2)cc1 | 27 | 9 | 0.5 | 53* | 0.7
COc1ccccc1C(O)(C(=O)NN(C)c1ccccc1)c1ccccc1OC | x | 2 | x | x | x
c1ccc(-c2nnc3ccc(N4CCC5(CC4)OCCO5)nn23)cc1 | 10 | 5 | 0.5 | 48 | 0.9
CCn1ccnc1C(O)c1cccc(OC)c1 (configuration not stated) | 52* | 4 | 1.1 | -10 | 0.5
CC(=O)c1ccc(NC(=O)c2ccc(S(=O)(=O)c3ccccc3)cc2)cc1 | x | 25 | x | x | x
CCOc1ccccc1NC(=O)c1cccc(S(=O)(=O)N(Cc2ccccc2)c2ccccc2OC)c1 | x | 4 | x | x | x
Cc1ccc(SCC(=O)NCCC2=CCCCC2)cc1 | 60* | 20 | 0.5 | 51* | 0.4
COC(=O)c1ccccc1NC(=O)NCc1cccnc1 | 40 | 9 | 1 | 4 | 0.6
COc1ccc(-c2c(-c3ccc(O)cc3O)n[nH]c2C)cc1OC | 100* | 3 | 0.1 | 92* | 0
SMILES | CYP2C19 inhib | Measles CPE | CYP2C9 act | CYP2C9 inhib | CYP2C19 activ
COCCn1c(SCC(=O)Nc2cccc(C(=O)OC)c2)nc2ccccc2c1=O | 28 | x | 0.4 | 56* | 0.7
O=C(c1cccc(Cl)c1)N1CCN(c2ccccn2)CC1 | 90* | 6 | 0.2 | 79* | 0.1
CCCCn1c(CCC(=O)O)nc2c1c(=O)[nH]c(=O)n2CCC | -3 | 4 | 1.1 | -5 | 1
COc1cc(OC)cc(C(=O)NC(=S)Nc2ccc3c4c(cccc24)CC3)c1 | -10 | 11 | 0.9 | 6 | 1.1
COC(=O)C1CCN(C(=O)CSc2ccccc2)CC1 | x | 27 | x | x | x
C/C(CC(=O)NCc1ccco1)=N\NC(=O)COc1ccc(C)cc1 | x | 12 | x | x | x
Cc1cccc(NC(=S)NCCN2CCOCC2)c1C | x | 39* | x | x | x
N#Cc1c(N2CCCCC2)nc(N)c2c(N)nc3c(c12)CC(c1ccccc1)O3 (configuration not stated) | 25 | 7 | 0.4 | 64* | 0.8
O=C(NCc1ccc2c(c1)OCO2)c1cc2ncc(Br)cn2n1 | 11 | 18 | 0.8 | 21 | 0.9
CCn1c(CNc2ccc(Cl)cc2)nnc1SCc1ccc(Cl)cc1 | x | 2 | x | x | x
